± gives the standard deviation.

This experiment concerns MILI (PIWIL2) piRISC loaded with piRNA #1 (26 nt). In words: pre-steady-state target cleavage rate (min^-1); guide: piRNA #1 5'p-UGAGGUAGUAGGUUGUAUAGUAUCCA; MIWI and MILI are mouse PIWI proteins and EfPiwi is from a freshwater sponge; tags in brackets are library labels; higher = faster piRNA-guided slicing of the target. The conditions noted are these: auxiliary factor: 500 nM mouse GTSF1. Put shortly:
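The pre-steady-state cleavage rate came from a burst-and-steady-state fit to pooled data from three Cleave-'n-Seq trials, in which uncleaved targets were sequenced and normalised to depth and to weakly complementary targets. Each reaction held 0.1 nM transcribed, DNA-blocked target RNA library and 1 nM active affinity-purified piRISC carrying one synthetic guide, with or without 500 nM GTSF1 partner protein, in HEPES–potassium acetate buffer at 33 °C for 0–8 or 0–960 min. k3 was capped at 0.0001 min^-1.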
Turning to GGAGACCUUACUUUACAACCUACUACCACA, the “pre-steady-state target cleavage rate” value came out at 0.14 ± 0.018.
As for GGAGACCUUAGAUUACAACCUACUACCUCA, the figure is 0.0208 ± 0.007; as for GGAGAGGAUACUAUAGAACCUACAACCUCA, 0.00427 ± 0.0024.
The result for GGAGAGGAUACAAUACAACCUACUACCUGA reads 0.0513 ± 0.0087; that for GGAGACCAUACUAUACAAGCUACUACCACA, 0.32 ± 0.02; that for GGAGACCUAUCUUUACAACCAACUACCUCA, 0.0039 ± 0.0033.
On to GGAGACCUAACUAAACAACCUACUACCACA, for which the “pre-steady-state target cleavage rate” value worked out at 0.139 ± 0.027.
The result for GGAGACCUAUCUAUACAACCUACUAGCCUCA reads 0.147 ± 0.02; that for GGAGUGGAUACUUUACAACCAACUACCUCA, 0.00276 ± 0.0018; that for GGAGACCAUUCUAUACAACCUACUUCCUCA, 0.0522 ± 0.0086.
For GGAGACCUAUGUAUACAACCUACUACCUGA, the “pre-steady-state target cleavage rate” value was determined as 0.0463 ± 0.008.
As for GGAGACCAUACUAUACAACCUAUACCUCA, the figure is 0.016 ± 0.0051; as for GGAGACCUAUGAUAUGUUGCUAGAUCCUCA, under 0.0001; as for GGAGACCUUAGUAUACAUCCUACUACCUCA, 0.126 ± 0.018.
Regarding GGAGACCUAUGUAAACAACCUUCUACCUCA, the “pre-steady-state target cleavage rate” value was found to be 0.00363 ± 0.0033.
As to GGAGACCAUACUAUACAUGGUACUACCUCA, the “pre-steady-state target cleavage rate” value was 0.00626 ± 0.0026.
As for GGAGACCUUACUAUACUACGUACUACCUCA, the figure is 0.0307 ± 0.0046.
With “GGAGACCUAUGAAUACAACGAUGAUGGAGA [g12:g18:cont:t1A]”, the “pre-steady-state target cleavage rate” value was under 0.0001.
The result for GGAGAGGAUACAAUAGAACCUACUACCUCA reads 0.148 ± 0.012.
The result for GGAGACCUAUGAUAACAAGCCUACUACCUCA reads under 0.0001; that for GGAGAGGAUACAAUACAACCUUCUACCUCA, 0.0148 ± 0.003.
The result for GGAGACCUUACUAUACAACCAACUACGUCA reads 0.00333 ± 0.0023.
As for GGAGACCUUACUAUUCAACCUACUUCCUCA, the “pre-steady-state target cleavage rate” value came to 0.0623 ± 0.013.
The result for GGAGAGCAUACUAUACAACCUACAACCUCA reads 0.133 ± 0.015.
Turning to GGAGACCUAUGAUUUCAACCUACAACCUCA, the “pre-steady-state target cleavage rate” value amounted to 0.00341 ± 0.0021.
The result for GGAGACCAUACUUUACAAGCUACUACCUCA reads 0.199 ± 0.017; that for GGAGAGGUUAGUAUACAACCUACUACCUCA, 0.0314 ± 0.0096.
For the sequence GGAGACCUAUGUAAACAACGUACUACCUCA, the “pre-steady-state target cleavage rate” value was determined as 0.0029 ± 0.002.
As for GGAGACCAUACAAUACAACCUACUUCCUCA, the figure is 0.125 ± 0.016.
As for GGAGACCUAUGAUAUGUUCCUACUCCUCA, the figure is under 0.0001.
The result for GGAGACCUAUGAUUACAACGUACUACCUCA reads 0.00443 ± 0.0016.
In the case of GGAGACCUAUGAAUACAAGCUACUACCUGA, the “pre-steady-state target cleavage rate” value was found to be 0.017 ± 0.0038.
As for GGAGACCUAUGUAUUCAACCUUCUACCUCA, the figure is 0.00294 ± 0.0026; as for GGAGACCUAUGAAUACAACUUACUACCUCA, 0.00939 ± 0.003.
The result for GGAGACCAUACUAUACUACCUACUAGCUCA reads 0.0939 ± 0.017; that for GGAGACCUAUGAAUACAUCCUUCUACCUCA, 0.00365 ± 0.0022.
As for GGAGACCUAUCUAAACAUCCUACUACCUCA, the figure is 0.116 ± 0.015.
GGAGACCUAACUAUACAACCUACUACGUCA: the “pre-steady-state target cleavage rate” value came out at 0.0415 ± 0.014.
As for GGAGACCUAUCAAUACAAGCUACUACCUCA, the figure is 0.108 ± 0.013.

The values are drawn from the supplement of paper PMC10338343.
